PubChem BioAssay AID1159580 (chemical genetic matrix, 2015)
In all, about 5,500 compounds went through this assay and about 2,000 (36%) were called active. About 18% were inconclusive and are not listed. Rule as the data show it: active = normalized growth mostly below about 0.91 (no sharp cut-off); inconclusive = no clear call, values can overlap the other calls; inactive = mostly above about 0.92. This is one part of the list.

Assay: chemical genetic growth profiling, strain panel (AID 1159580);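 also: tested at 20 µM; growth read once vehicle control cultures reached saturation at 30 °C; 1 = growth at the plate median or of vehicle wells; lower values mean less growth of the strain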
Details: S. cerevisiae deletion strains, growth OD

Measured: normalized growth

Cn1cc(C2=C(c3ccc(Cl)cc3Cl)C(=O)NC2=O)c2ccccc21
inactive: locus YAL040C, strain CLN3, hits give low values 1.02 | locus YCL061C, strain MRC1 (second series), hits give low values 1.01 | locus YDR363W, strain ESC2, hits give low values 1.01 | locus YER002W, strain NOP16, hits give low values 0.994 | locus YMR263W, strain SAP30, hits give low values 1.01 | locus YNL175C, strain NOP13, hits give low values 1 | locus YNL197C, strain WHI3, hits give low values 1 | locus YNL224C, strain SQS1, hits give low values 1.02 | locus YNL322C, strain KRE1, hits give low values 1 | locus YOR083W, strain WHI5 (second series), hits give low values 1.01 | locus YPL241C, strain CIN2, hits give low values 1.01
